# Results published in the supplement of paper PMC8728848.
# The sample as a whole holds a higher share of the strongest signals than the screen did.
# B1: AntigenI/IIA3VP1 (Streptococcus mutans), C9E3B4 (protein)
# chain: AANEADYQAKLTAYQTELARVQKANADAKAAYEAAVAANNAANAALTAENTAIKKRNADAKADYEAKLAKYQADLAKYQKDLADYPVKLKAYEDEQASIKAALAELEKHKNEDGNLTEPSAQNLVYDLEPNANLSLTTDGKFLKASAVDDAFSKSTSKAKYDQKILQLDDLDITNLEQSNDVASSMELYGNFGDKAGWSTTVSNNSQVKWGSVLLERGQSATATYTNLQNSYYNGKKISKIVYKYTVDPKSKFQGQKVWLGIFTDPTLGVFASAYTGQVEKNTSIFIKNEFTFYDEDGKPINFDNALLSVASLNREHNSIEMAKDYSGKFVKISGSSIGEKNGMIYATDTLNFKQGEGGSRWTMYKNSQAGSGWDSSDAPNSWYGAGAIKMSGPNNYVTVGATSATNVMPVSDMPVVPGKDNTDGKKPNIWYSLNGKIRAVNVPKVTKEKPTPPVKPTAPTKPTYETEKPLKPAPVAPNYEKEPTPPTRLEHHHHHH
# Legend:
# Assay in all cases: glycan array binding signal (z-score within array); higher = stronger binding
# Conditions in all cases: glycan notation: IUPAC condensed, linker removed
# [1] = target: Fuc(a1-2)Gal(b1-3)GlcNAc(b1-3)Gal(b1-4)Glc
# Outline: (§1)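 The Consortium for Functional Glycomics database supplied 3228 glycan arrays, of which those lacking an available protein sequence were dropped. The binding signal, a within-array Z-score, was averaged across arrays of the same protein sequence and across linkers. Negative scores can be read as non-binding.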
# [2] = target: Fuc(a1-2)Gal(b1-3)GlcNAc6S
# Outline: as §1
# [3] = target: Fuc(a1-2)Gal(b1-3)[Fuc(a1-4)]GlcNAc
# Outline: as §1
# [4] = target: Fuc(a1-2)Gal(b1-4)Fuc(a1-3)]GlcNAc(b1-2)Man(a1-3)[Fuc(a1-2)Gal(b1-4)[Fuc(a1-3)]GlcNAc(b1-2)Man(a1-6)]Man(b1-4)GlcNAc(b1-4)GlcNAc
# Outline: as §1
# [5] = target: Fuc(a1-2)Gal(b1-4)GlcNAc(b1-3)[Fuc(a1-2)Gal(b1-4)GlcNAc(b1-6)]GalNAc
# Outline: as §1
# [6] = target: Fuc(a1-2)Gal(b1-4)[Fuc(a1-3)]GlcNAc(b1-3)Gal(b1-4)[Fuc(a1-3)]GlcNAc
# Outline: as §1
# [7] = target: Fuc(a1-2)[Gal(a1-3)]Gal(b1-4)GlcNAc(b1-2)Man(a1-3)[Fuc(a1-2)[Gal(a1-3)]Gal(b1-4)GlcNAc(b1-2)Man(a1-6)]Man(b1-4)GlcNAc(b1-4)[Fuc(a1-6)]GlcNAc
# Outline: as §1
# [8] = target: Fuc(a1-3)[Gal(b1-4)]GlcNAc(b1-3)Gal(b1-4)[Fuc(a1-3)]GlcNAc(b1-3)Gal(b1-4)[Fuc(a1-3)]GlcNAc
# Outline: as §1
# [9] = target: Fuc(a1-3)[Gal(b1-4)]GlcNAc(b1-3)GalNAc
# Outline: as §1
# [10] = target: Gal(a1-3)Gal(b1-3)GlcNAc(b1-2)Man(a1-3)[Gal(a1-3)Gal(b1-3)GlcNAc(b1-2)Man(a1-6)]Man(b1-4)GlcNAc(b1-4)GlcNAc
# Outline: as §1
# [11] = target: Gal(a1-3)Gal(b1-3)GlcNAc(b1-3)GalNAc
# Outline: as §1
# [12] = target: Gal(a1-3)Gal(b1-4)GlcNAc(b1-3)GalNAc
# Outline: as §1
# [13] = target: Gal(a1-3)Gal(b1-4)[Fuc(a1-3)]GlcNAc(b1-2)Man(a1-3)[Gal(a1-3)Gal(b1-4)[Fuc(a1-3)]GlcNAc(b1-2)Man(a1-6)]Man(b1-4)GlcNAc(b1-4)GlcNAc
# Outline: as §1
# [14] = target: Gal(a1-4)Gal(b1-4)GlcNAc(b1-3)Gal(b1-4)Glc
# Outline: as §1
# Gal(a1-4)GlcNAc = target: Gal(a1-4)GlcNAc
# Outline: as §1
# Gal(b1-2)Gal = target: Gal(b1-2)Gal
# Outline: as §1
# [15] = target: Gal(b1-3)GlcNAc(b1-2)Man(a1-3)[Gal(b1-3)GlcNAc(b1-2)Man(a1-6)]Man(b1-4)GlcNAc(b1-4)GlcNAc
# Outline: as §1
# [16] = target: Gal(b1-3)GlcNAc(b1-3)Gal(b1-4)GlcNAc(b1-3)Gal(b1-4)GlcNAc(b1-2)[Gal(b1-3)GlcNAc(b1-3)Gal(b1-4)GlcNAc(b1-3)Gal(b1-4)GlcNAc(b1-6)]Man(a1-6)[Gal(b1-3)GlcNAc(b1-3)Gal(b1-4)GlcNAc(b1-3)Gal(b1-4)GlcNAc(b1-2)Man(a1-3)]Man(b1-4)GlcNAc(b1-4)[Fuc(a1-6)]GlcNAc
# Outline: as §1
# Gal(b1-3)GlcNAc6S = target: Gal(b1-3)GlcNAc6S
# Outline: as §1
# [17] = target: Gal(b1-3)[Fuc(a1-4)]GlcNAc(b1-6)GalNAc
# Outline: as §1
# [18] = target: Gal(b1-4)GlcNAc(b1-2)Man(a1-3)[GlcNAc(b1-4)][Gal(b1-4)GlcNAc(b1-2)Man(a1-6)]Man(b1-4)GlcNAc(b1-4)GlcNAc
# Outline: as §1
# [19] = target: Gal(b1-4)GlcNAc(b1-2)[Gal(b1-4)GlcNAc(b1-4)]Man(a1-3)[GlcNAc(b1-4)][Gal(b1-4)GlcNAc(b1-2)Man(a1-6)]Man(b1-4)GlcNAc(b1-4)GlcNAc
# Outline: as §1
# [20] = target: Gal(b1-4)GlcNAc(b1-2)[Gal(b1-4)GlcNAc(b1-6)]Man(a1-6)[GlcNAc(b1-4)][Gal(b1-4)GlcNAc(b1-2)Man(a1-3)]Man(b1-4)GlcNAc(b1-4)GlcNAc
# Outline: as §1
# [21] = target: Gal(b1-4)GlcNAc(b1-3)Gal(b1-4)GlcNAc
# Outline: as §1
# [22] = target: Gal(b1-4)GlcNAc(b1-3)Gal(b1-4)GlcNAc(b1-3)Gal(b1-4)GlcNAc(b1-3)Gal(b1-4)GlcNAc(b1-2)Man(a1-3)[Gal(b1-4)GlcNAc(b1-3)Gal(b1-4)GlcNAc(b1-3)Gal(b1-4)GlcNAc(b1-3)Gal(b1-4)GlcNAc(b1-2)Man(a1-6)]Man(b1-4)GlcNAc(b1-4)[Fuc(a1-6)]GlcNAc
# Outline: as §1
# [23] = target: Gal(b1-4)GlcNAc(b1-3)Gal(b1-4)GlcNAc(b1-3)Gal(b1-4)GlcNAc(b1-3)Gal(b1-4)GlcNAc(b1-3)Gal(b1-4)GlcNAc(b1-3)Gal(b1-4)GlcNAc(b1-2)Man(a1-3)[Gal(b1-4)GlcNAc(b1-3)Gal(b1-4)GlcNAc(b1-3)Gal(b1-4)GlcNAc(b1-3)Gal(b1-4)GlcNAc(b1-3)Gal(b1-4)GlcNAc(b1-3)Gal(b1-4)GlcNAc(b1-2)Man(a1-6)]Man(b1-4)GlcNAc(b1-4)GlcNAc
# Outline: as §1
binder,measurement,setting,value
B1,glycan array binding signal (z-score),[1],-1.26
same,glycan array binding signal (z-score),[2],0.457
same,glycan array binding signal (z-score),[3],0.481
same,glycan array binding signal (z-score),[4],4.68
same,glycan array binding signal (z-score),[5],0.339
same,glycan array binding signal (z-score),[6],0.17
same,glycan array binding signal (z-score),[7],3.1
same,glycan array binding signal (z-score),[8],-0.372
same,glycan array binding signal (z-score),[9],2.64
same,glycan array binding signal (z-score),[10],3.47
same,glycan array binding signal (z-score),[11],2.79
same,glycan array binding signal (z-score),[12],-1.15
same,glycan array binding signal (z-score),[13],0.993
same,glycan array binding signal (z-score),[14],-0.067
same,glycan array binding signal (z-score),Gal(a1-4)GlcNAc,-0.879
same,glycan array binding signal (z-score),Gal(b1-2)Gal,-0.551
same,glycan array binding signal (z-score),[15],0.099
same,glycan array binding signal (z-score),[16],5.61
same,glycan array binding signal (z-score),Gal(b1-3)GlcNAc6S,0.094
same,glycan array binding signal (z-score),[17],3.1
same,glycan array binding signal (z-score),[18],-0.555
same,glycan array binding signal (z-score),[19],-0.31
same,glycan array binding signal (z-score),[20],-0.581
same,glycan array binding signal (z-score),[21],-0.087
same,glycan array binding signal (z-score),[22],3.27
same,glycan array binding signal (z-score),[23],3.91
